The values that follow come from ChEMBL document CHEMBL3988442, “University of Dundee, Small-Polar-MMV Screening Library” (2021).

For this test, the target named is T1, Aspartate--tRNA(Asp/Asn) ligase (Mycobacterium tuberculosis (strain ATCC 25618 / H37Rv)) (UniProt P9WFW3).
T1 sequence (whole entry): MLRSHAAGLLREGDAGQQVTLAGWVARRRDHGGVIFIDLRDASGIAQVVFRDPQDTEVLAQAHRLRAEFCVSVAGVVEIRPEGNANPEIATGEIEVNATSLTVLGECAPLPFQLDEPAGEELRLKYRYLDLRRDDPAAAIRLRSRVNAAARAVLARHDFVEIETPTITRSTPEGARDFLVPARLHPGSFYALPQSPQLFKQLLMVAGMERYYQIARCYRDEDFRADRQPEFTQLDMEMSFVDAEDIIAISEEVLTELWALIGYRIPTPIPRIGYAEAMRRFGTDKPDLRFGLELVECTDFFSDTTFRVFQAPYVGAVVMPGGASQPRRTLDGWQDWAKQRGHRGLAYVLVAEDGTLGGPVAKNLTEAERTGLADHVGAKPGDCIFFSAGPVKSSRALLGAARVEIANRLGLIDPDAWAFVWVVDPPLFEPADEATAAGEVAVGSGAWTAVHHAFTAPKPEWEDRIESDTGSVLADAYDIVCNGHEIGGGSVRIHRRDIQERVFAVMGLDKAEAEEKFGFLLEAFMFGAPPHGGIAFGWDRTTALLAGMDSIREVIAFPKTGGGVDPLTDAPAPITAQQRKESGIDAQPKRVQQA
The test is described as follows: Assay for Asp RNA synthetase-1 from Mycobacterium tuberculosis. The class given is functional. More on the design: scale not given: in the data most compounds retested in dose-response had high values. The note with it: 30 µM.
As to `Cc1cn2nc(N3CCCC3CC(C)(C)C)sc2n1` (stereo not given), the Percent Effect was determined as 1.06%.

For `O=C(NCCC1CCCO1)c1ccccc1N1CCOCC1` (stereo not given), the Percent Effect was -8.37%. To `Cc1ccc(C)c(C(NC(=O)C2CC2)c2cccnc2)c1` (stereo not given) belongs -0.277%; to `CC(C)NS(=O)(=O)c1cc(C(=O)O)cc(-c2ccccc2CN(C)C)c1`, 1.25%. In the case of `Cc1nn(CC(=O)N2CCN(c3ccncc3)CC2)c(C)c1Cl`, the Percent Effect came to 0.15%. `O=C1CC2(CCN(c3nncs3)C2)CN1c1ccccc1` (stereo not given): the Percent Effect worked out at 2.1%.

For `CCOCC(=O)N1C[C@@H]2COC[C@H](c3nc(C)no3)[C@@H]2C1`, the Percent Effect amounted to 2.15%.

For the compound `Cc1ccc(CC(=O)N2Cc3nccn3CC(Cn3cccn3)C2)cc1` (stereo not given), the Percent Effect was determined as 0.0228%.

On to `Cc1cc2c(=O)n3c(nc2s1)CCN(C(=O)c1cnn(C)c1C)CC3`, for which the Percent Effect is 0.849%. For the compound `O=C(Cc1cccnc1)N1CCC(OCc2ccccc2)CC1`, the Percent Effect was -3.5%. `CC(NC(=O)N(C)Cc1ccc(Cl)s1)c1ccccn1` (stereo not given): the Percent Effect was -2.02%. Take `Cc1cnn(C2CCCN(C(=O)CCCNc3ncccn3)C2)c1` (stereo not given): the Percent Effect is 1.18%. To `Cc1ccc(CNC(=O)NCCCn2nc3ccccn3c2=O)s1` belongs 7.2%; to `Cc1nn(C)c(N2CCOCC2)c1CNC(c1cccs1)C(C)C` (stereo not given), 1.8%; to `CC(=O)NCC1CCN(C(=O)c2csc(-c3ccc(C)cc3C)n2)CC1`, 5.3%.

`CC(C)CC1SCC(=O)Nc2c1cnn2-c1ccc(F)cc1` (stereo not given): the Percent Effect is -3.46%. On to `Cc1ccc(C(=O)N2Cc3c(CN4CCCCC4)nn(C)c3C2)cc1C`, for which the Percent Effect was 4.62%.

Regarding `Cc1noc(C2CCN(C(=O)c3c(C)noc3C)CC2)n1`, the Percent Effect worked out at 0.55%.

With `O=C(NCC(Cc1cccc(F)c1)N1CCCC1=O)c1cnccn1` (stereo not given), the Percent Effect is -5.12%.

With `COc1cc(C(=O)N2CCCS2(=O)=O)cc(Cl)c1OC`, the Percent Effect is -11.2%.

Take `O=C(NCCn1nc2ccccn2c1=O)c1cccc2[nH]ncc12`: the Percent Effect was -0.633%. As to `CCCSCC(=O)NS(=O)(=O)c1ccc2c(c1)OCCO2`, the Percent Effect is -3.99%.

As to `CCN(CC)C(CNC(=O)c1ccc(S(C)(=O)=O)cc1)c1ccco1` (stereo not given), the Percent Effect is -0.521%.

`CC(NC(=O)NCCN1CCCCCC1=O)c1nncn1C` (stereo not given): the Percent Effect is -7.63%.

In the case of `CC(=O)N1CCN(C(=O)C(C)n2cncn2)CC1` (stereo not given), the Percent Effect is -4.44%.

With `CCS(=O)(=O)N1CCC2(CC(=O)N(c3cccc(C)c3)C2)C1` (stereo not given), the Percent Effect amounted to 2.82%. For `Cc1cnn(CC2CCCN2C(=O)c2cc3ccccc3[nH]c2=O)c1` (stereo not given), the Percent Effect is -1.15%. Take `COc1ccccc1C(O)CNCc1c(C(C)C)nn(C)c1N(C)C` (stereo not given): the Percent Effect was -6.86%. Take `O=C(Nc1cccc(CNCc2cccs2)c1)C1CCCC1`: the Percent Effect was 1.74%. The result for `COCC1c2c(cnn2CC2CC2)CCN1Cc1cccs1` (stereo not given) reads -0.524%; that for `c1cnc(N2CCOC3(CCN(CC4CCCCC4)CC3)C2)nc1`, -0.897%. For the compound `Cc1ccc(CCNC(=O)N2CCCC(Cc3nccn3C)C2)cn1` (stereo not given), the Percent Effect is -1.82%. The result for `Cc1nnc(CCNC2CCN(c3ncnc4c(C)csc34)CC2)s1` reads 0.208%. Turning to `CCCN(C(=O)c1ccccn1)c1nc2c(s1)CCc1c-2cnn1C`, the Percent Effect stood at 55.9%. `Cc1nc(C2CCCN2Cc2nc(C)c(C)o2)no1` (stereo not given): the Percent Effect is -0.728%. As to `Cc1nn(C)c(N2CCOCC2)c1CNC1CCc2cc(F)ccc21` (stereo not given), the Percent Effect was -1.16%. For `CC(C)C(=O)NCc1cccc(N2CCCCC2=O)c1`, the Percent Effect is -1.01%.

In the case of `Cc1cnn(CC(C)NCc2ccc(S(C)(=O)=O)cc2)c1` (stereo not given), the Percent Effect came out at 1.18%. On to `O=C(c1ccc[nH]1)N1CCCC2(CCN(c3ccsc3)C2=O)C1` (stereo not given), for which the Percent Effect was 3.37%. Regarding `Cc1cnn(C2CCCN(C(=O)c3ccc(N(C)C)nn3)C2)c1` (stereo not given), the Percent Effect was -1.49%.
